Bioassay records from PubChem BioAssay.
Rows were chosen to be rich in hits. Some 17% of all compounds tested hit in one or more screens of this group.
HT1080-NT tox: kills 2HG-producing HT-1080-NT fibrosarcoma cells. 1.6% of 360,000 active. Potency, µM (series often up to 46.1 µM), most hits filed as cytotoxic. HT-1080-NT fibrosarcoma viability, CellTiter-Glo ATP luminescence, 48 h;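 also: NT is the 2HG producing partner of a matched IDH1 knockdown line; nearly all actives have a fitted effect of over 55% in size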
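Compounds were tested in concentration-response format on HT-1080-NT cells for 48 hours at 37 degrees C. Cell viability came from CellTiter-Glo luminescence; curves were classified by r2, response magnitude and activity.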
TGFb SMAD3 inh: blocks TGF-b signaling; Potency, µM (highest dose often 46.1 µM), actives largely listed as inhibitors; 1.2% of 410,000 active; HepG2 CAGA-GFP TGF-b/SMAD3 reporter, GFP fluorescence, 18 h; TGF-beta stimulated, 500 pg/mL final; also: nearly all actives have a fitted effect of over 65% in size
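HEPG2 CAGA-GFP reporter cells (1000/well, DMEM with 1% FBS) received compounds, then recombinant TGF-beta at 500 pg/mL final for 18 hours at 37 degrees C. Per-cell GFP summed per well was normalised to unstimulated and stimulated DMSO controls before curve fitting.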
DT40 TDP1 CPT: growth inhibition of DT40 Tdp1-/-;hTDP1 cells with camptothecin (screen for TDP1 inhibitors) | 12% of 420,000 active | AID 686979 | Potency, µM (series often up to 46.2 µM), hits mostly inhibitors | chicken DT40 Tdp1-/-;hTDP1 cells + 20 nM CPT, ATP luminescence, 48 h; also: nearly all actives have a fitted effect of over 55% in size
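Chicken DT40 Tdp1-/- cells stably complemented with human TDP1 were seeded at 400 cells/well in medium containing 20 nM camptothecin, exposed to pin-transferred compounds, and grown at 37 °C for at least 48 hr. Viability was read as ATP luminescence.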
HepG2 viability: kills HepG2 cells in TGF-b inhibitor counter-screen | HepG2 CAGA-GFP viability, ATP luminescence, 18 h | Potency, µM (top dose mostly 46.1 µM), actives largely listed as cytotoxic | 0.76% of 410,000 active | AID 588856
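CellTiter-Glo luminescence gave cytotoxicity after 18 hours at 37 degrees C. The cells were HepG2 CAGA-GFP in 1% FBS DMEM, stimulated with 500 pg/mL TGF-beta after compound addition. %Activity was normalised to no-cell wells (complete cell-killing) and DMSO (no toxicity), and curves were fitted and classified.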
HT1080 IDH1KD tx: toxicity to HT-1080 IDH1 knockdown cells (counter line) | HT-1080 IDH1 knockdown viability, ATP luminescence, 48 h | Potency, µM (doses to about 46.1 µM), hits mostly cytotoxic | 2% of 360,000 active | AID 686971
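In this qHTS, HT-1080 cells depleted of IDH1 are exposed for 48 h at 37 °C to compound titrations. Toxicity is scored from CellTiter-Glo luminescence, with DMSO as full viability and medium alone as none.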
DT40 TDP1 no CPT: qHTS for Inhibitors of human tyrosyl-DNA phosphodiesterase 1 (TDP1): qHTS in cells in absence of CPT | Potency, µM (series often up to 46.2 µM), actives largely listed as inhibitors | DT40 Tdp1-/- hTDP1 cells, no CPT, ATP luminescence, 48 h | 15% of 420,000 active; also: nearly all actives have a fitted effect of over 55% in size
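Camptothecin absent (DMSO only). Human TDP1-complemented DT40 knockout cells, 400 cells/well, 37 °C for minimum 48 hr; ATP measured via CellTiter-Glo, 30 min dark incubation, luminescence.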
Hits are given with their value; - = inactive; ? = inconclusive; . = no result given; [ ] = remark or other dose. Calls follow the shape of the dose curve; as a rule, active = well fitted curve in the direction sought with a large enough effect; inconclusive = small, poorly fitted or top-dose-only effect, or another doubt; inactive = no such curve, though single readings can be large; an effect the other way counts as inactive or inconclusive.

SMILES	HT1080-NT tox	TGFb SMAD3 inh	DT40 TDP1 CPT	HepG2 viability	HT1080 IDH1KD tx	DT40 TDP1 no CPT
CN(CCC#N)S(=O)(=O)c1ccc2[nH]cc(C(=O)NCCc3ccccc3)c(=O)c2c1	-	-	?	-	-	?
Cc1cccn2c(=O)c(C(=O)NCCc3ccccc3)cnc12	.	-	-	-	.	?
O=C(CSc1nnc(-c2ccccc2)c2ccccc12)NCCN1C(=O)CSC1=O	-	-	-	-	-	-
Nc1nc(-c2ccccn2)nc(N)c1Cc1c(F)cccc1Cl	-	-	1.84µM	-	?	1.46µM
Cc1ccc2c(C)c(C(=O)N(Cc3ccc(N(C)C)cc3)Cc3ccco3)oc2c1C	.	.	?	-	.	13µM
O=C(Nc1cccc(F)c1)Nc1cccc(Cl)c1	?	?	?	-	?	?
COc1cccc(-c2cc3nc4c(c(N5CCC6(CC5)OCCO6)n3n2)CCC4)c1	-	-	18µM	-	-	26µM
COc1ccccc1S(=O)(=O)Cc1ccc(C(=O)NCc2ccc(Cl)cc2)o1	.	-	?	-	.	18µM
O=C(O)c1cccc(Nc2nc(-c3ccccc3)nc3ccccc23)c1	-	-	-	-	-	-
CCN1CCN(c2ccc(NC(=O)c3ccc4c(c3)[nH]c(=O)n4Cc3ccc(OC)cc3)cc2)CC1	-	?	23µM	-	-	?
CN1CCN(Cc2c(O)ccc3cc(-c4ccc(Cl)cc4)c(=O)oc23)CC1	.	?	23µM	-	.	?
Cc1ccc(-c2nn(CC(=O)NC3CCCC3)c3c2cnc2ccccc23)cc1	.	-	-	-	.	-
CCOC(=O)c1c(NC(=O)C(C)OC(=O)c2ccc(NC(=O)CC#N)cc2)sc2c1CCCC2 (centres undefined)	-	?	23µM	-	-	?
CCn1c(CNC(=O)c2ccc(OC)cc2)nnc1SCC(=O)Nc1cc(C)ccc1C	.	?	-	-	.	-
CCCCC(=O)NC(c1ccc(OC)c(OC)c1)c1c(O)ccc2ccccc12 (centres undefined)	-	?	-	-	-	-
COc1ccc(CNC(=O)c2cnn(-c3ccc(F)cc3)c2-n2cccc2)cc1	.	-	.	-	.	.
Cc1cccc(C(=O)NCC(c2ccc3c(c2)OCO3)N2CCOCC2)c1 (centres undefined)	.	-	?	-	.	23.1µM
CC(C)c1ccc(NC(=O)Cc2cn(C)c3ccccc23)cc1	-	-	-	-	-	16µM
COc1ccc2cc(C(=O)/C=C/c3cc(OC)c(O)c(OC)c3)ccc2c1	21µM	?	10µM	18µM	16µM	9.2µM
Cc1cc(C)cc(Oc2nc3ccccn3c(=O)c2/C=C(\C#N)C(=O)NC2CCS(=O)(=O)C2)c1 (centres undefined)	-	-	?	-	?	9.2µM
Cn1nc(C(=O)NNC(=O)C(CCC(N)=O)NS(=O)(=O)c2ccc(Cl)cc2)c2ccccc2c1=O (centres undefined)	-	-	-	-	-	-
CCNC(=S)N1N=C2c3ccccc3CCC2C1c1ccc(F)cc1 (centres undefined)	?	?	?	-	?	23µM
CCC1CCCCN1C(=O)CCS(=O)(=O)c1cc2c(cc1C)NC(=O)CO2 (centres undefined)	.	-	.	-	.	.
COC(=O)C[C@@H]1C[C@@H]2c3cc(NC(=O)Cc4ccncc4)ccc3O[C@@H]2[C@@H](CO)O1	-	-	-	-	-	-
Cc1ccc(S(=O)(=O)CCC(=O)OCC(=O)NC(C)c2ccc(F)cc2)cc1 (centres undefined)	-	-	-	-	-	-
SMILES	HT1080-NT tox	TGFb SMAD3 inh	DT40 TDP1 CPT	HepG2 viability	HT1080 IDH1KD tx	DT40 TDP1 no CPT
Cc1cc(NC(=O)CN2C(=O)CSc3ccc(S(=O)(=O)N(C)C)cc32)ccc1Br	.	?	?	-	.	21µM
N#CCCn1c(=O)c(-c2ccc(Cl)cc2)nc2cnc(N3CCNCC3)nc21	.	.	7.31µM	.	.	?
CCOC(=O)N1CCN(C(=O)c2noc(C(C)C)c2[N+](=O)[O-])CC1	-	-	-	-	-	-
COCCNc1nc(-c2ccc(C(=O)N(C)C)cc2)nc2ccccc12	.	.	-	.	.	-
CC(C)C(c1nnnn1Cc1ccccc1)N1CCc2ccccc2C1 (centres undefined)	-	-	?	-	-[9.24 µM]	16µM
O=C1CC2(CCCCC2)CC(=O)N1CCc1ccccc1	-	-	-	-	-	-
CCCNC(=O)N(C)C[C@@H]1Oc2cc(Br)ccc2S(=O)(=O)N([C@@H](C)CO)C[C@H]1C	-	-	?	-	-	-
COc1ccc(N2CCN(CCCNC(=O)c3cc(Nc4ccccc4OC)nc4ccccc34)CC2)cc1	.	?	23µM	-	.	?
CCOc1ccc(-c2n[nH]c(C)c2Oc2ccccc2OC)c(O)c1	?	?	?	-	?	?
COc1ccc(COc2cc(-c3cccc(OC)c3)nc3ccc(NC(=O)c4ccc(OC)cc4)cc23)cc1	5.17µM	?	2.59µM	-	4.61µM	3.26µM
CN=C(Nc1ccc(Cl)cc1)c1ccc(C(F)(F)F)cc1	-	?	-	-	-	-
Cc1ccc(C(=O)Nc2cccc(C(F)(F)F)c2)cc1NC(=O)c1csc(-c2ccncc2)n1	-	-	6.5µM	-	-	4.1µM
COc1cc(C(=O)/C=C/c2cccnc2)c([N+](=O)[O-])cc1OC	?	?	5.2µM	-	?	5.8µM
CCOc1ccc(C2c3c(oc4ccc(C)cc4c3=O)C(=O)N2CCCN2CCOCC2)cc1 (centres undefined)	.	-	-	-	.	-
O=C(NC(c1ccc(Cl)cc1)c1ccsc1)C1CCN(Cc2ccc(Oc3ccccc3)cc2)CC1 (centres undefined)	14.6µM	-	2.59µM	-	11.6µM	2.59µM
COc1ccc([N+](=O)[O-])cc1NC(=O)Nc1cccc(Cl)c1	-	-	12µM	-	-	9.2µM
O=C(/C=C\c1ccccc1OC(=O)c1ccccc1F)c1cc2ccccc2o1	16.4µM	14.1µM	8.2µM	-	?	14.6µM
COC(=O)c1c(SCC(=O)Nc2cc(F)ccc2F)[nH]c2ccc(C)cc2c1=O	.	?	8.2µM	-	.	8.2µM
O=C(Nc1cccc(Cl)c1N1CCOCC1)c1ccc([N+](=O)[O-])o1	-	-	?	-	-	?
CCc1sc(C(=O)Nc2nc(-c3ccccn3)cs2)cc1C	-	-	2.9µM	-	?	4.1µM
O=C(NC1CCCCC1)C(c1ccco1)N(CCc1ccccc1)C(=O)C(F)(F)F (centres undefined)	-	-	23.1µM	-	-	23.1µM
CCCC(=O)NC(c1ccccc1OC)c1ccc2cccnc2c1O (centres undefined)	?	-	4.1µM	-	?	4.1µM
CSc1cccc(NC(=O)C(c2ccccc2)N2Cc3ccccc3C2=O)c1 (centres undefined)	.	?	-	-	.	-
CN(N=O)C(=O)N[C@@H]1[C@@H](O)[C@H](O)[C@@H](CO)O[C@@H]1O	.	.	-	.	.	-
C=CCc1cc(Cl)ccc1OCCCNCCO	?	-	?	-	?	16µM
CC(C)(C)OC(=O)C[C@@H]1C/C=C\C[C@@H](CC(=O)N(CCO)Cc2ccccc2)C(=O)NC[C@@H](c2ccccc2)OC1=O	-	-	21µM	-	-	?
O=C(O)CCN(CCC(=O)O)c1ccc(/C=C/c2ccnc3ccccc23)cc1	.	-	-	-	.	-
